The subject of test [1] is Plasmodium falciparum Sir2 (PF13_0152, Sir2A). As to the kind of experiment: Plasmodium falciparum Sir2A binding compounds – biochemical, small-molecule microarray, 635 nm fluorescence, primary screen (AID 1098).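 Note: score merges spot fluorescence intensity with its signal-to-noise ratio.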 The following applies: fluorescence 635 nm, higher = more signal.
Test [2] can be described thus: probe aDKK1 binding to arrayed compounds – biochemical, biotinylated probe, 635/667 nm fluorescence, primary screen (AID 1099).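 Note: score merges 667nm spot fluorescence with signal to noise across triplicate slides.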 The following applies: small-molecule microarray, higher = more signal.
Test [3] in a line: probe aCHRDL2 binding to arrayed compounds – biochemical, biotinylated probe, 635/667 nm fluorescence, primary screen (AID 1100). The following applies: small-molecule microarray, higher = more signal.
Test [4] is described as follows: change in splice reporter luminescence, either direction, cell-based, HEK293, spliceosome inhibition project, primary screen (AID 1101).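 Note: HEK293 cells carrying a splicing-competent luciferase reporter gene; test concentration not given here.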 The following applies: HEK293 splicing luciferase reporter, 24 h, higher = more signal, called active from +8 up or from −8 down. In general terms: A reporter such as luciferase makes a cellular process visible.
For test [5], the target named is Fibroblast growth factor 10 (Homo sapiens) (UniProt O15520). As to the kind of experiment: compounds binding fibroblast growth factor 10 – biochemical, small-molecule microarray, 635 nm fluorescence, primary screen (AID 1102). The following applies: FGF10 binding, fluorescence 635 nm, higher = more signal.
The test system of test [6] is glycogen synthase kinase-3 (GSK3A per assay name; protocol says GSK3B). The experiment in a line: compounds binding glycogen synthase kinase-3 – biochemical, small-molecule microarray, 635 nm fluorescence, GSK3A, primary screen (AID 1103). Note: the record names both GSK3A and GSK3B. The following applies: fluorescence 635 nm, higher = more signal.
The target of test [7] is Epidermal growth factor receptor (Homo sapiens) (UniProt P00533). The experiment in a line: compounds binding epidermal growth factor receptor – biochemical, small-molecule microarray, 635 nm fluorescence, primary screen (AID 1104).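 Note: score merges 667 nm emission intensity with spot signal to noise over triplicate slides.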 The following applies: EGFR binding, higher = more signal.
Test [8] concerns the target Follistatin-related protein 3 (Homo sapiens) (UniProt O95633). As to the kind of experiment: compounds binding follistatin-related protein 3 – biochemical, small-molecule microarray, 635 nm fluorescence, primary screen (AID 1105).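 Note: score merges emission near 667 nm and signal to noise per printed spot across three slides.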 The following applies: FSTL3 binding, higher = more signal.
In test [9] the target is Dickkopf-related protein 1 (Homo sapiens) (UniProt O94907). The experiment in a line: small molecules binding DKK1 protein – biochemical, small-molecule microarray, 635 nm fluorescence scan, primary screen (AID 1106).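 Note: score merges emission near 667 nm with signal to noise over three replicate slides.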 The following applies: higher = more signal.
The test system of test [10] is Inhibin beta A chain (activin A). As to the kind of experiment: small molecules binding activin A – biochemical, small-molecule microarray, 635 nm fluorescence scan, primary screen (AID 1107).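 Note: mouse activin A protein probed at 4.33 µg/mL on printed slides; score merges bound-protein fluorescence near 667 nm with spot signal-to-noise.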 The following applies: INHBA, higher = more signal.
Test [11] relates to Human papillomavirus type 1a protein E7 (residues 44-93). As to the kind of experiment: small molecules binding HPV E7 44-93 – biochemical, small-molecule microarray, residues 44-93, 635 nm fluorescence, primary screen (AID 1108).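 Note: E7 fragment applied at 1 µg/mL in TBST for 1 h at 4 C; score combines spot fluorescence with its signal to noise ratio.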 The following applies: fluorescence 635 nm, higher = more signal.
A short description of test [12]: hepatitis C replication reporter changes, two-sided – Huh7 cells, luciferase reporter, HCV replication inhibitor project, primary screen (AID 1109).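 Note: huh7 hepatoma cells harbouring a luciferase neomycin HCV replicon reporter; luciferase luminescence as measure of HCV replicon replication; test concentration not given here.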 The following applies: Huh7 HCV replicon luciferase reporter, 48 h; higher = more signal.
The target of test [13] is Left-right determination factor 2 (Homo sapiens) (UniProt O00292). The experiment in a line: small molecules binding LEFTY2 protein – biochemical, small-molecule microarray, 635 nm fluorescence scan, primary screen (AID 1110). The following applies: higher = more signal.
Test [14] concerns the target Calmodulin-1 (Homo sapiens) (UniProt P0DP23). As to the kind of experiment: small molecules binding calmodulin-1 with EGTA – biochemical, small-molecule microarray, Cy5-labelled CALM1, profiling panel (AID 1111).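 Note: labelled calmodulin applied in Tris saline Tween buffer holding calcium plus EGTA and DTT.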 The following applies: Cy5-CALM1 binding fluorescence, higher = more signal.
Test [15] has the same target. The experiment in a line: small molecules binding Ca-loaded calmodulin-1 – biochemical, small-molecule microarray, Cy5-labelled CALM1, plus calcium, artefact control for SMM control-protein annotation, profiling panel (AID 1112).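 Note: score merges spot fluorescence with signal to noise from triplicate slides.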 The following applies: Cy5-CALM1 binding fluorescence, higher = more signal.
The nature of test [16]: probe aWnt5a binding to arrayed compounds – biochemical, biotinylated probe, 635/667 nm fluorescence, primary screen (AID 1113).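 Note: score merges 667 nm fluorescence intensity with signal-to-noise per printed feature.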 The following applies: small-molecule microarray, higher = more signal.
Test [17] is described as follows: probe aShh binding to arrayed compounds – biochemical, biotinylated probe, 635/667 nm fluorescence, primary screen (AID 1114).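 Note: probe is biotin-labelled aShh protein from a stem cell growth factor screen; measures binding of labelled protein to compounds printed on the slide; score merges feature fluorescence at 667 nm with signal-to-noise.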 The following applies: small-molecule microarray, higher = more signal.
Test [18] in a line: probe aNog binding to arrayed compounds – biochemical, biotinylated probe, 635/667 nm fluorescence, primary screen (AID 1115).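 Note: probe is biotinylated aNog protein used at 0.15 µg/mL for 1 h at 4 C; z-score combines 667 nm fluorescence of each spot with its signal to noise.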 The following applies: small-molecule microarray, higher = more signal.
For test [19], the target named is Torsin-1A-interacting protein 1 (Homo sapiens) (UniProt Q5JTV8). The experiment in a line: compound microarray binding of lysate hLAP1 – cell lysate, small-molecule microarray, COS7 lysate, 635/667 nm fluorescence, primary screen (AID 1116). The following applies: 635 nm fluorescence, higher = more signal.
For test [20], the target named is Alpha-bungarotoxin (Bungarus multicinctus) (UniProt P60615). The experiment in a line: compounds binding labelled alpha-BTX control protein – biochemical, small-molecule microarray, Alexa647 label, 635/667 nm fluorescence, artefact control for SMM control protein annotation, profiling panel (AID 1117). The following applies: alpha-BTX-A647 binding fluorescence, higher = more signal.

Here are results for six compounds from PubChem BioAssay.

The source made the active and inactive calls.

Chain of Epidermal growth factor receptor (Homo sapiens) (P00533 whole entry, looked up): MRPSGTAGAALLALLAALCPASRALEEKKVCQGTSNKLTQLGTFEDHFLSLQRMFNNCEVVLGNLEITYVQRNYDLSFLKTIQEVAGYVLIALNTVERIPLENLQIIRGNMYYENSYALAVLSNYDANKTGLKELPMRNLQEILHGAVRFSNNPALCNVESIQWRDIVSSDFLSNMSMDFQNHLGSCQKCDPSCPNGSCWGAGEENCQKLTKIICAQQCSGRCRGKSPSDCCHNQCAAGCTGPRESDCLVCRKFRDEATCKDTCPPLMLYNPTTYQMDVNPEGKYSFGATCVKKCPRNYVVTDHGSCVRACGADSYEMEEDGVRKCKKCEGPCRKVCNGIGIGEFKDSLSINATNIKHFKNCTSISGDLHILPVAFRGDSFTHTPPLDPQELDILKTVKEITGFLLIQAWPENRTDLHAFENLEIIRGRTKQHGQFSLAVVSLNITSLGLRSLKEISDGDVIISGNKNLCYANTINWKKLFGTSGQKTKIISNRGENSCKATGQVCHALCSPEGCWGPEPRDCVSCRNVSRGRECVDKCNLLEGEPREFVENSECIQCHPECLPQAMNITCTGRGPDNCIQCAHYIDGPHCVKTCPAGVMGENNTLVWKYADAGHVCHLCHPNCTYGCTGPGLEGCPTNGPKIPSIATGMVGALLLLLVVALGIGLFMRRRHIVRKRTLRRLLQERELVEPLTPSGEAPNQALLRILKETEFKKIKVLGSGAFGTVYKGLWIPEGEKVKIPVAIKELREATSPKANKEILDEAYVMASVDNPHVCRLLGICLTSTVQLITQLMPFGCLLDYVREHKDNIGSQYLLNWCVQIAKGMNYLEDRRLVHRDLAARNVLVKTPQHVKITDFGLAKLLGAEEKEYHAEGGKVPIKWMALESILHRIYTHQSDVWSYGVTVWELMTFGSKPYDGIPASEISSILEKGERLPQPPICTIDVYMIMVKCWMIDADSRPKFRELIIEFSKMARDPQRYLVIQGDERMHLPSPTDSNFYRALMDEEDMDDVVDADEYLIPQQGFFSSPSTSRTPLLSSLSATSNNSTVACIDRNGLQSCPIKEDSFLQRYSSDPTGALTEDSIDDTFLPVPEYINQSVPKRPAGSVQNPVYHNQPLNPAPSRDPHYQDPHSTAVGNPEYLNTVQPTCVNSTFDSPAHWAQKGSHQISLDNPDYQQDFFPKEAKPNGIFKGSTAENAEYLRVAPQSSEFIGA
Chain of Alpha-bungarotoxin (Bungarus multicinctus) (P60615 whole entry, looked up): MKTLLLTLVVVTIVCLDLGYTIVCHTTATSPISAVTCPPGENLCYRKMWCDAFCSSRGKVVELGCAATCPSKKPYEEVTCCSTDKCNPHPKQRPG
Chain of Torsin-1A-interacting protein 1 (Homo sapiens) (Q5JTV8 whole entry, looked up): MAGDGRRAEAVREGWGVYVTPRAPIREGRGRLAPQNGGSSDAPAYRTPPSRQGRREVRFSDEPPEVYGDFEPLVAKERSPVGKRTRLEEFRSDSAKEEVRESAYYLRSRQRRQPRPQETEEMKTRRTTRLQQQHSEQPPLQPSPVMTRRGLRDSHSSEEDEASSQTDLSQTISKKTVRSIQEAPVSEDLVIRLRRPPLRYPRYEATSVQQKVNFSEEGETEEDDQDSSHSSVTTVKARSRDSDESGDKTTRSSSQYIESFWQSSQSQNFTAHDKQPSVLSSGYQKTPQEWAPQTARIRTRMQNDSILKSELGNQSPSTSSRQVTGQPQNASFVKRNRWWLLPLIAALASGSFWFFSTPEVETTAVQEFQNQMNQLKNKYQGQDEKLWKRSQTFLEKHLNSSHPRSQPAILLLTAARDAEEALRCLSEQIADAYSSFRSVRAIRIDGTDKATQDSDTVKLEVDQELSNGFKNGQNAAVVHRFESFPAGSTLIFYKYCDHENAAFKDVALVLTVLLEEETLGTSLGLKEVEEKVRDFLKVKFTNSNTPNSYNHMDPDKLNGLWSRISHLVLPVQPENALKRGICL
Chain of Follistatin-related protein 3 (Homo sapiens) (O95633 whole entry, looked up): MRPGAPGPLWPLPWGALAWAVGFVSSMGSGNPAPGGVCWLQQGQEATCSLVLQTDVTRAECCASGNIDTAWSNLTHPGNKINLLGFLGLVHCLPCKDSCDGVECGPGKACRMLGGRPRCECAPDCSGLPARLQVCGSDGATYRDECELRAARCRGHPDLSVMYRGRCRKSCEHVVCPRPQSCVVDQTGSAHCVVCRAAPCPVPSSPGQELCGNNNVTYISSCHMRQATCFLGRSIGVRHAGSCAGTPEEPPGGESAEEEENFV
Chain of Fibroblast growth factor 10 (Homo sapiens) (O15520 whole entry, looked up): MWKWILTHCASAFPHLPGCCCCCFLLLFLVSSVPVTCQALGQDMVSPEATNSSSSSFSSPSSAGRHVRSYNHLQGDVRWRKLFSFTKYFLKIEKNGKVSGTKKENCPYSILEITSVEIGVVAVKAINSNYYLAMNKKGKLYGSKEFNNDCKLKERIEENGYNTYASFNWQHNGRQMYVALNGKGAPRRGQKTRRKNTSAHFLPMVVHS
Chain of Left-right determination factor 2 (Homo sapiens) (O00292 whole entry, looked up): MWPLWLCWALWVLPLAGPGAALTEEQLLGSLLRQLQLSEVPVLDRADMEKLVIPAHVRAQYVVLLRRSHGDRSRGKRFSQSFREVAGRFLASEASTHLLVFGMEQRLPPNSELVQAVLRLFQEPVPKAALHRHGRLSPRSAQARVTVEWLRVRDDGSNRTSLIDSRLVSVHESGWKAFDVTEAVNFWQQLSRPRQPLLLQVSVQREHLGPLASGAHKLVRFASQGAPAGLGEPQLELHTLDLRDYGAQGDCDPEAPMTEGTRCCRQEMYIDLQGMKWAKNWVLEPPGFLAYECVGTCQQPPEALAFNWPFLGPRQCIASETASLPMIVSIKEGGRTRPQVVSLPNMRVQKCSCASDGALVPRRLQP
Chain of Dickkopf-related protein 1 (Homo sapiens) (O94907 whole entry, looked up): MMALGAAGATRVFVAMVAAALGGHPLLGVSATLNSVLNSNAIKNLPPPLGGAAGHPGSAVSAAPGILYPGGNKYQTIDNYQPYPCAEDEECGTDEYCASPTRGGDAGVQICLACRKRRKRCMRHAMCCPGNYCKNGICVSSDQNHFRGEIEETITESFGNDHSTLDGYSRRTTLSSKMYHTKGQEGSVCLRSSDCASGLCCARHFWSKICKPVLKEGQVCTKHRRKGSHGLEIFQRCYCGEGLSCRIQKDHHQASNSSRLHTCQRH

As to `CN1C(=O)C2C=CC(C(O)c3ccc(I)cc3)N(Nc3ccccc3)C2C1=O` (stereo not given), the composite z-score came to 1.23 in test [1]; 0.158 in test [2]; 0.926 in test [3]; 1.16 in test [5]; 0.995 in test [6]; 0.271 in test [7]. In addition, the composite z-score in test [8] is 1.31; in [9], -0.158; in [10] it was 0.966; in [11], 1.33; in test [13], 0.136; in [14], 1.63. Also, the composite z-score in test [15] came to 0.544; in test [16], 0.172; in test [17], 0.36; in test [18], 0.551; in test [19] it was 0.0151; in [20] it was 1.26. Further, the z-score in test [4] is 0.623 (inactive); in [12], 0.132.
For `COCCOC(=O)N1C(=O)[C@@]2(c3cc(C#CC4=CCCCC4)ccc31)[C@H](C(=O)N1CCCCCCC1)[C@H]1C(=O)O[C@H](c3ccccc3)[C@H](c3ccccc3)N1[C@@H]2c1ccc(OCCO)cc1`, the composite z-score is 1.23 in test [1]; 0.977 in test [2]; 0.734 in [3]; 1.03 in test [5]; 1.17 in test [6]; 0.825 in test [7]. In addition, the composite z-score in test [8] was 1.23; in test [9], 0.835; in [10] it was 1.43; in test [11], 1.18; in test [13] it was 0.654; in test [14], 1.02. The composite z-score in [15] is 1.04; in [16], 0.302; in [17], 0.936; in [18], -0.412; in test [19] it was 1.05; in [20], 0.845. Besides, the z-score was -0.611 (inactive) in test [4] and -2.08 in test [12].
For the compound `CC(C)N1CC=CC23O[C@@H]4/C=C\CCCOC(=O)C4[C@H]2C(=O)N(CCCCCCO)[C@@H]3C1=O` (stereo not given in full), the composite z-score is 1.44 in [1]; 0.0846 in test [2]; 0.777 in test [3]; -0.614 in [5]; -0.24 in [6]; -1.12 in test [7]. In addition, the composite z-score in [8] was -1.04; in [9], -1.08; in test [10] it was 1.03; in [11], 0.509; in test [13], -1.46; in test [14] it was -0.954. In addition, the composite z-score was -0.488 in test [15]; -0.0643 in [16]; -0.346 in test [17]; 0.345 in test [18]; 0.881 in [19]; -1.5 in test [20]. For the same compound, the figures for the z-score in test [4] and in test [12] were 0.569 (inactive) and -0.276, respectively.
`O=C1C[C@@](C(=O)NCc2ccccc2)(c2ccc([N+](=O)[O-])cc2)[C@@H](c2ccc(CO)cc2I)N1CC12CC3CC(CC(C3)C1)C2`: the composite z-score in test [1] is 1.05; in [2] it was -0.0517; in test [3], 0.214; in test [5], 1.31; in test [6], 0.794; in [7], 0.547. Besides, the composite z-score is 1.44 in test [8]; 0.578 in test [9]; -0.0204 in test [10]; 1.39 in test [11]; 0.591 in [13]; 0.387 in test [14]. Also, the composite z-score in test [15] is 0.0818; in test [16], -0.0529; in test [17], -0.152; in test [18], -0.131; in test [19], 0.903; in test [20] it was 1.02. Moreover, the z-score was -0.218 (inactive) in test [4] and -3.32 in [12].
Regarding `CCCCC(=C=CC[C@H](O)c1ccc(OCCO)cc1)C[C@H](O)c1cc(Cl)cc(Cl)c1O`, the composite z-score in test [1] was 1.06; in test [2], -0.0865; in test [3], 0.218; in [5] it was 1.35; in test [6], 0.11; in [7], -0.0609. Further, the composite z-score was 0.17 in test [8]; 0.193 in test [9]; 0.813 in test [10]; 0.584 in test [11]; 0.0916 in test [13]; 0.0258 in test [14]. The composite z-score in test [15] is -0.0211; in test [16], -0.198; in test [17] it was -0.153; in test [18], 0.452; in test [19] it was 0.849; in [20], 0.779. In addition, the z-score in test [4] is -0.321 (inactive); in [12], -1.63.
Take `C=CCNC(=O)[C@@H]1[C@H]2C(=O)O[C@H](c3ccccc3)[C@H](c3ccccc3)N2[C@H](c2ccc(O)cc2)[C@@]12C(=O)Nc1ccc(C#CCC(C(=O)OC)C(=O)OC)cc12`: the composite z-score in test [1] is 0.445; in test [2], 0.0989; in test [3], 0.181; in [5], 0.242; in test [6], 0.958; in [7], -0.0617. The composite z-score was 0.544 in test [8]; 0.317 in test [9]; 0.595 in test [10]; 1.31 in [11]; -0.0742 in test [13]; -0.0406 in test [14]. The composite z-score was 0.0221 in test [15]; -0.147 in [16]; -0.2 in [17]; 0.187 in test [18]; 0.411 in [19]; 0.388 in test [20]. For the same compound, the z-score in [4] is 0.246 (inactive); in test [12], -2.11.
